Test results from ChEMBL document CHEMBL3433997, “St. Jude Leishmania screening dataset” (2016).

Tests used:
Type in all cases: functional
[1] = biological target: Solute carrier family 2, facilitated glucose transporter member 1 (Homo sapiens) (UniProt P11166); test: ST_JUDE_LEISH: Cytotoxicity at 2uM final concentration against transgenic Leishmania Mexicana promastigotes LmGLUT1 that are glucose transport deficient and complemented with the human glucose transporter GLUT1. Activity is measured by DNA content using SYBR green in vitro
[2] = biological target: Hexose transporter 1 (Plasmodium falciparum) (UniProt O97467); test: ST_JUDE_LEISH: Cytotoxicity at 2uM final concentration against transgenic Leishmania Mexicana promastigotes LmPfHT that are glucose transport deficient and complemented with the Plasmodium falciparum hexose transporter. Activity is measured by DNA content using SYBR green in vitro
[3] = biological target: Glucose transporter (Leishmania mexicana) (UniProt O61059); test: ST_JUDE_LEISH: Cytotoxicity at 2uM final concentration against transgenic Leishmania Mexicana promastigotes LmGT2 that are glucose transport deficient and complemented with the L. Mexicana glucose transporter 2. Activity is measured by DNA content using SYBR green in vitro

Sequence of Solute carrier family 2, facilitated glucose transporter member 1 (Homo sapiens) (P11166 whole entry): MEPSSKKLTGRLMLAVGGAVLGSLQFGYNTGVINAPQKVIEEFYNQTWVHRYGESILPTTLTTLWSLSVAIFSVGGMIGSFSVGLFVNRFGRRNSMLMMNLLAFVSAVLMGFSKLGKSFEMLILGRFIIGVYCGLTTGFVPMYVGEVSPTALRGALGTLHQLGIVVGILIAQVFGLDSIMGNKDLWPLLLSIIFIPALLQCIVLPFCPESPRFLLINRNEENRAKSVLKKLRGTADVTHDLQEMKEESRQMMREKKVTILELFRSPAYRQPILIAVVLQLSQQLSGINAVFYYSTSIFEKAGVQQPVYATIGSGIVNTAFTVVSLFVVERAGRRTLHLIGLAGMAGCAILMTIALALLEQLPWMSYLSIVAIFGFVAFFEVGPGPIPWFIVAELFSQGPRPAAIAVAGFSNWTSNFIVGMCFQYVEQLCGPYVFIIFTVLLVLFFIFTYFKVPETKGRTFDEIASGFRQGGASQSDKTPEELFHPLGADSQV

Row | SMILES | inhibition [1] [%] | inhibition [2] [%] | inhibition [3] [%]
1 | Cc1nnc(N2C(=N)SC(=Cc3ccc(-c4ccc(OC(F)(F)F)cc4)o3)C2=O)s1 | 4.77 | 2.59 | 3.61
2 | COc1cc2c(cc1NC(=O)CN1CCN(C(=O)c3ccco3)CC1)oc1ccccc12 | 4.29 | 2.47 | -0.96
3 | COc1cc(F)c2ncc(Cl)c([C@H](O)CN3CCC(NCc4cc5c(cn4)OCCO5)CC3)c2c1 | 7.62 | 7.47 | 2.15
4 | Cc1ccc(NC(=O)Nc2ccc(Cl)c(C(F)(F)F)c2)cc1-c1ccc(C(=O)Nc2ccncc2)cc1 | 3.55 | 2.27 | 3.98
5 | O=C(/C=C/c1ccc(Cl)c(Cl)c1)N1CCN(C(=O)Nc2cccc(C(F)(F)F)c2)CC1 | 5.23 | 4.67 | 2.79
6 | O=C(Nc1ccc(C(=O)N(Cc2ccc3c(c2)OCO3)C2CCCC2)cc1)c1cccs1 | 1.03 | 0.69 | -2.85
7 | Cc1c(-c2cccc(C(C)(C)NCCCN3CCCCC3)c2)cnc(N)c1C | -0.39 | -0.25 | 0.62
8 | O=C(CCc1cccnc1)Nc1cccc(-c2ccc(-c3nc4cc(C(F)(F)F)ccc4[nH]3)cc2)c1 | 9.2 | 7.53 | 6.85
9 | CSC1=NC(C)(C)CC2(CC(c3cccc(C)c3)c3cc(Cl)c(O)cc3O2)N1 (centres undefined) | 0.95 | 1 | 0.47
10 | C#CCOc1ccc2ccccc2c1CNCCCCCCNCc1c(OCC#C)ccc2ccccc12 | 8.53 | 2.21 | 0.87
11 | Cc1cccc(-c2c(C)nc(N)nc2N)c1 | 4.96 | 2.06 | 1.08
12 | CS(=O)(=O)Nc1ccc2[nH]cc(C3CCN(CC4CCC(NC(=O)/C=C/c5ccc(Cl)c(Cl)c5)CC4)CC3)c2n1 (centres undefined) | 3.3 | 1.84 | 0.21
13 | Cc1ccc(NC(=O)c2ccc(CN3CCCN(CC4CCCCC4)CC3)cc2)cc1C | 7.66 | 7.13 | 8.98
14 | O=C(/C=C/c1ccc(Cl)c(Cl)c1)NCCCCCN1CCCN(C(=O)Nc2ccc(OC(F)F)cc2)CC1 | 3.05 | 1.15 | 0.91
15 | CCCc1cc(Cc2cnc(N)nc2N)ccc1OCCCCCC(=O)OCC | 1.31 | -1.27 | -2.01
16 | Cn1ccnc1CNC(=O)c1ccc(-c2cccc(-c3nc4cc(C(F)(F)F)ccc4[nH]3)c2)cc1 | 1.73 | 0.7 | 0.2
17 | O=C(NCC1CCC(CNCCCc2ccccc2)CC1)Nc1ccc(Cl)c(Cl)c1 (centres undefined) | 1.76 | 0.18 | 0.92

Row | SMILES | inhibition [1] [%] | inhibition [2] [%] | inhibition [3] [%]
18 | OCCN1CCN(c2nc(Nc3cccc(F)c3)c3cnn(-c4ccccc4)c3n2)CC1 | 3.91 | 0.94 | -2.4
19 | COc1ccc(-c2ccc(CNC(=O)c3ccc(C#N)cc3)c(F)c2)cc1CN1CCCN(C)CC1 | 0.92 | 0.66 | -3.44
20 | O=S(=O)(NCCN1CCCC1)c1ccc(-c2ccc(CNCc3ccccc3)cc2)cc1F | 3.64 | 3.01 | 0.32
21 | Cc1cc(NCCC(=O)Nc2ccccc2)nc(NCCc2cccnc2)n1 | 0.51 | 2.33 | 1.5
22 | Cc1cc(N(C)C)nc(Nc2ccc(NC(=O)Nc3ccccc3)cc2)n1 | 2.43 | 3.74 | 4.26
23 | O=C(Nc1cccc(-c2csc(-c3nc4ccccc4[nH]3)c2)c1)c1ccoc1 | 3.4 | 3.05 | 1.11
24 | CN(C)CC1c2[nH]c3ccccc3c2CCN1C(=O)Nc1ccc(Cl)c(Cl)c1 (centres undefined) | 5.56 | 7.79 | 5.8
25 | COc1ccc2c(c1)CCCC2C(C)NCC(O)c1cccc(C(F)(F)F)c1 (centres undefined) | 8.86 | 5.98 | 6.3
26 | CCOC(=O)C1=C(C)NC2=C(C(=O)CC(C)(C)C2)C1c1ccc(Cl)cc1 (centres undefined) | -1.57 | 0.77 | 0.29
27 | N=C(N)Nc1nc(-c2cccc(NC(=O)C(F)(F)F)c2)cs1 | 2.35 | 2.8 | 3.35
28 | CC(C)(C)C(=O)Nc1ccccc1Oc1ccc(Cl)cc1 | 5.77 | 4.21 | 5.27
29 | CCCCN1CCN(c2cc(NS(=O)(=O)c3ccc(C(=O)Nc4ccc(C(F)(F)F)cc4)cc3)ccc2OC)CC1 | 3.79 | 5.5 | 0.69
30 | CCCc1ccc(Cc2cnc3nc(N)nc(N)c3c2C)cc1 | 39.1 | 53.8 | 40
31 | COC(=O)C(NC(=O)c1ccc(-c2ccc(-c3nc4ccccc4[nH]3)s2)cc1)c1ccc(O)cc1 (centres undefined) | 3.31 | 2.37 | 3.11
32 | c1ccc(C2=NN=C(c3ccccn3)C3C4CC(C23)C2C3CC(c5ccccc53)C42)nc1 (centres undefined) | 5.41 | 4.38 | 1.22
33 | CC(C)(C)Nc1cc(C(=O)N[C@@H](Cc2ccccc2)[C@H](O)CNC2CCOCC2)cc(N2CCCCS2(=O)=O)c1 | 0.29 | 0.07 | -0.61
